From PubChem BioAssay
TRb-SRC2 inh: disrupts binding of human TR beta to SRC2; P10828; TRbeta-SRC2 peptide binding, fluorescence polarization; receptor liganded with 1 µM T3; Potency, µM (series often up to 106 µM), for the others: at the highest dose activity change, negative = inhibition, most hits filed as inhibitors; 0.065% of 280,000 active; AID 1469;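 also: plate controls were bound peptide for no effect and peptide without receptor for full effect; nearly all actives have a fitted effect of over 50% in size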
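Human TRb ligand-binding domain (0.6 uM) is mixed with 20 nM Texas Red SRC2 peptide and 1 uM T3; after compound addition and 5 hr at ambient temperature, polarization is measured and normalized to unbound and bound controls.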
Tau fluor cs: counter-screen for tau fibril formation inhibitors. Potency, µM (series often up to 57.7 µM), inactives show at the highest dose activity change, negative = decrease. 0.93% of 280,000 active. tau K18 P301L Alexa594 fluorescence, heparin fibrillization; also: nearly all actives have a fitted effect of over 55% in size
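Human K18 P301L tau (15 uM unlabeled plus 0.24 uM Alexa 594-labeled, final) in 100 mM sodium acetate pH 7 was mixed with compound and 20 uM heparin and incubated 6 hr at 37 C.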
JMJD2E inh: JMJD2E (human) inhibition | B2RXH2 | JMJD2E catalytic domain, FDH-coupled NADH fluorescence (FDH is formaldehyde dehydrogenase) | Potency, µM (top dose mostly 57.1 µM), for the others: at the highest dose activity change, negative = inhibition, usual class: inhibitors | 1.6% of 230,000 active | AID 2147; active = well fitted inhibition curve with a large enough effect, not every such curve was filed as active; inconclusive = small, poorly fitted or top-dose-only effect, or another doubt; inactive = no such curve, though single readings can be large or run the other way;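 also: 0% = wells with enzyme and -100% = buffer wells without enzyme; nearly all actives have a fitted effect of over 50% in size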
Target sequence (B2RXH2 1-337 limits assumed): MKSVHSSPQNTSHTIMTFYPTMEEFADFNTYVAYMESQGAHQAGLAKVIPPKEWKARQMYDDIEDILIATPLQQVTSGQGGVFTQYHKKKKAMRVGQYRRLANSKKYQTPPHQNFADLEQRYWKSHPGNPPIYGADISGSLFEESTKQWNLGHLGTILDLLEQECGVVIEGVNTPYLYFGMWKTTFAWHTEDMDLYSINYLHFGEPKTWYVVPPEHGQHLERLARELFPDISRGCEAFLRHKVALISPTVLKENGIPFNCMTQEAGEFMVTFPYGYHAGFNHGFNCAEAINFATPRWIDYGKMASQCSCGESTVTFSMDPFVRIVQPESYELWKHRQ
Tau FP inhib: tau fibrillization inhibition (FP). 0.39% of 280,000 active. AID 1468. K18 P301L tau heparin fibrillization, Alexa594 FP, 6 h. Potency, µM (highest dose often 57.7 µM), without a hit: at the top dose activity, negative = inhibition, most hits filed as inhibitors; also: nearly all actives have a fitted effect of over 55% in size
Target sequence (P10636 561-689 P618L limits assumed): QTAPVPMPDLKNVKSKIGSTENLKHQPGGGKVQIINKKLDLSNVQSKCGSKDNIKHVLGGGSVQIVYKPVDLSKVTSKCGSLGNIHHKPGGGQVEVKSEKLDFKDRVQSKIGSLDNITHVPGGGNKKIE
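Human tau K18 […] P301L fragment, 15 uM unlabeled plus 0.24 uM Alexa 594-labeled tau (final), with compound and 20 uM heparin in 100 mM sodium acetate pH 7; 6 hr at 37 C, then Alexa 594 FP read.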
TR SRC2 fluor cs: alters Texas Red total fluorescence, flagging assay interference; Potency, µM (top dose mostly 106 µM), for the others: top-dose fluorescence change, negative = quenching; AID 1479; 0.29% of 280,000 active; TRb/SRC2 Texas Red total fluorescence interference; active = well fitted curve in either direction with a large enough effect; inconclusive = small, poorly fitted or top-dose-only effect
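Human TRb ligand-binding domain at 0.6 uM with 20 nM Texas Red SRC2 peptide in Tris buffer containing 1 uM T3 and 5% DMSO, incubated with compound 5 h at ambient temperature. Total fluorescence (555/632 nm) calculated as parallel + 2 × perpendicular.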
Tau fibril ThT: blocks human tau fibril formation measured by thioflavin T; recombinant tau K18 P301L (four-repeat tau fragment), heparin-induced fibrillization, ThT fluorescence; Potency, µM (highest dose often 57.4 µM), for inactives: at the top dose activity, negative = inhibition, usual class: inhibitors; 2.1% of 270,000 active; also: nearly all actives have a fitted effect of over 55% in size
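Recombinant human tau K18 fragment […] carrying P301L, 15 uM unlabeled plus 0.24 uM Alexa 594-labeled, was fibrillized with 20 uM heparin in 100 mM sodium acetate pH 7 for 6 hr at 37 C; 30 uM ThT fluorescence read after 1 hr.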
An asterisk follows results filed as active; u = inconclusive; x = not tested or not shown; ! = repeats disagree; [ ] = remark or other dose. Rows were chosen to be rich in hits. Some 3.5% of all compounds tested hit in one or more screens of this group. Unless noted, calls follow the shape of the dose curve; as a rule, active = well fitted curve in the direction sought with a large enough effect; inconclusive = small, poorly fitted or top-dose-only effect, or another doubt; inactive = no such curve, though single readings can be large; an effect the other way counts as inactive or inconclusive. Unless noted, % is scaled to controls: 0 for no effect and ±100 for the full control effect; potency is read from the fitted curve at half-maximal effect.

SMILES | TRb-SRC2 inh | Tau fluor cs | JMJD2E inh | Tau FP inhib | TR SRC2 fluor cs | Tau fibril ThT
Cc1ccc(NC(CNS(=O)(=O)c2ccc(Cl)cc2)c2ccccc2)cc1 (stereo unspecified) | -2% | 4.5µM*[quencher] | -7% | 7% | 0% | 1%
Oc1c(Br)cc(Br)cc1C=Nc1ccc2c(c1)OCCO2 | 3% | -16% | -17% | u | -1% | 11µM*
Cc1ccc2c(c1)c1c(n2C)-c2[nH]ncc2CC1 | 0% | 18µM*[quencher] | u | 5% | -1% | u
S=C(NCc1ccco1)N1CCN(C(c2ccccc2)c2ccccc2)CC1 | -4% | -27% | -1% | -8% | -4% | -15%
CN1CCN(C2=C(Cl)C(=O)N(CCc3ccccc3)C2=O)CC1 | -15% | -14% | 0% | 0% | -4% | u
O=[N+]([O-])c1cccn2cc(-c3ccc(Br)cc3)nc12 | -12% | -14% | 2% | 10% | -4% | 5µM*
COc1ccc(-c2ccc3cc(C(=O)O)ccc3c2)cc1C12CC3CC(CC(C3)C1)C2 | 11% | x | x | x | 0% | x
CCOc1ccc(N=C(C)C2=C(O)c3ccccc3C2=O)cc1 | -5% | u | -23% | -6% | -1% | x
COc1ccccc1OCC(=O)NNc1c2ccccc2nc2ccccc12 | -1% | 16µM*[quencher] | u | u | -18% | 18µM*
COc1ccc(-c2cc(C(=O)Nc3cccc(S(=O)(=O)NCc4ccco4)c3)c3ccccc3n2)cc1OC | -3% | u | u | u | -1% | -4%
Cc1oc2c(c1C(=O)N1CCC(C)CC1)C(=O)c1ccccc1C2=O | 8% | -17% | 0% | 0% | -1% | -11%
COc1ccc(NC(=O)C2(c3ccc(NC(=O)c4ccc(OC)cc4)cc3)CCCC2)cc1 | 3% | 3% | u | u | -2% | 3%
CC(=O)c1cccc(NS(=O)(=O)c2ccc3[nH]c4c(c3c2)CCCCC4)c1 | 4% | 14µM*[quencher] | x | 2% | -1% | -2%
COC(=O)N(C)c1ccccc1C(=O)N1CCOCC1 | 0% | 4% | 1% | -3% | -6% | 4%
COc1c(O)cc2oc3cc(O)c(CC=C(C)C)c(O)c3c(=O)c2c1CC=C(C)C | 1% | 2.8µM*[quencher] | 1% | 2.8µM* | 1% | u
CCC(=O)Nc1ccc(Cl)c(-c2nc3ccccc3[nH]2)c1 | -9% | -6% | x | 0% | -45% | -2%
Cc1ccc(S(=O)(=O)NCC2NCCc3ccccc32)cc1 (stereo unspecified) | -5% | -10% | -16% | -4% | 0% | -14%
COc1ccc(Cc2noc(CN(C)CC3(N4CCOCC4)CCCCC3)n2)cc1OC | -4% | -13% | -10% | -4% | 1% | -10%
COCCCn1c(O)c(/C=C2\N=C(C#N)C(=Nc3ccc(C)cc3)O2)sc1=S | 9% | u | u | u | 5% | 11µM*
Cc1nc2c3cc(F)ccc3n(Cc3ccc(F)cc3)c2s1 | 4% | 6% | -14% | 5% | -1% | 9%
CCn1ncc(Br)c1C(=O)Nc1cc(C(=O)OC)ccc1C(=O)OC | -3% | -4% | u | -6% | -3% | 3%
CC(C)=CCc1c(O)cc2oc3c(CC=C(C)C)c(O)c(O)c(CC=C(C)C)c3c(=O)c2c1O | -2% | 14µM*[quencher] | 28µM* | -5% | 0% | u
CC(=O)c1cccc(NS(=O)(=O)c2ccc3[nH]c4c(c3c2)CCCCCC4)c1 | 2% | 14µM*[quencher] | x | 5% | 2% | -7%
CCOc1ccc(-c2nc(SCC(=O)Nc3ccc4c(c3)OCCO4)c(-c3ccc(F)cc3)[nH]2)cc1 | -2% | 14µM*[quencher] | x | -14% | -1% | -10%
COc1ccc(NC(=O)CSc2nc(N)c(C(=O)Nc3ccc(N(C)C)cc3)s2)cc1 | -6% | u | -8% | 15% | 1% | 2.5µM*
SMILES | TRb-SRC2 inh | Tau fluor cs | JMJD2E inh | Tau FP inhib | TR SRC2 fluor cs | Tau fibril ThT
O=C(O)c1cccc(NC2=C(Cl)C(=O)c3ccccc3C2=O)c1 | 10% | 4µM*[quencher] | -30% | 25µM* | -10% | 2.8µM*
O=C1C(c2ccncc2)N(CCC2=CCCCC2)C(=O)CN1C1CCCCC1 (stereo unspecified) | 2% | u | u | u | u | 7.9µM*
CCOC(=O)C1=C(C)N(c2ccc(C)c(C)c2)C(=O)/C1=C\c1ccco1 | -2% | -26% | -6% | u | -3% | 28µM*
CCOC(=O)C1=C(C)N2C(=C(C#N)[C@@H]1c1ccc(C(=O)OC)cc1)SC[C@@]2(O)C(C)(C)C | -10% | -24% | 20µM* | 14% | -2% | -16%
COc1ccccc1NS(=O)(=O)c1cc(NC(=O)c2ccncc2)ccc1N1CCCC1 | 4% | 22µM*[quencher] | -17% | 1% | -2% | u
CS(=O)(=O)N1CCN(c2ccc(NC(=O)c3ccc([N+](=O)[O-])o3)cc2)CC1 | 2% | -25% | -5% | 7% | 0% | u
CC1=C(C(=O)c2ccccc2)C(c2ccc(O)cc2)NC(=S)N1 (stereo unspecified) | -4% | -1% | -17% | -2% | -2% | -3%
Cc1ccc(C(C)C)c(OCc2ccc(C(=O)N/N=C/c3ccc(O)c(O)c3)cc2)c1 | 1% | 1% | 5% | 2% | -4% | 1%
O=c1c2c(-c3ccccc3)csc2ncn1/N=C/c1cccc([N+](=O)[O-])c1O | 1% | -11% | -7% | -3% | -3% | 14µM*
Cc1ccc(NC(=O)CSc2nc3nccnc3c(=O)n2CCc2c[nH]c3ccccc23)cc1 | u | -11% | x | 5% | 25µM*[quencher] | -13%
COC(=O)CCCC1=CC2=CC(=O)C(C)(OC(=O)c3ccco3)C(=O)C2=CO1 (stereo unspecified) | 4% | u | 1% | u | 2% | -19%
Cc1c(NC(=O)CCc2ccccc2)cccc1[N+](=O)[O-] | -3% | -5% | 1% | -5% | -3% | -3%
Cc1ccc(/C=N/c2sc3c(c2C#N)CCC3)s1 | -2% | -25% | u | -4% | 2% | 2µM*
O=C(/C=C/c1ccc(S(=O)(=O)N2CCOCC2)cc1)NCCCn1ccnc1 | 0% | -3% | -1% | -9% | 0% | -5%
Cc1ccc(N=Nc2c(=O)[nH]n3c(C)cc(C)nc23)cc1 | 1% | -12% | -6% | -5% | -4% | 20µM*
COc1ccc(Nc2cc(C(=O)NCCCN3CCN(c4ccc(OC)cc4)CC3)c3ccccc3n2)cc1 | -8% | 4µM*[quencher] | x | -2% | -1% | 14µM*
O=C(N/N=C/c1ccncc1)c1cccc(N/N=C/c2ccncc2)c1 | 0% | u | -1% | 3% | -2% | u
